Laboratory results as given in PubChem BioAssay (NCI).
This is part of a sample that, as a whole, favours compounds with a hit. Of some 83,000 tested, about 20% had one in any assay.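 Method: cells in 96-well plates; compound added at one concentration; 48 h incubation; percent growth measured; values under 10 scored active.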 Values without a mark were called inactive. Active and inactive are the calls of the source.

Key:
Experiment in all cases: NCI-60 one-dose screen, 48 h (100 = growth as untreated, 0 = no growth, -100 = all killed)
Details in all cases: 10 µM unless noted
EKVX NSCLC = test system: EKVX NSCLC
SN12C renal = test system: SN12C renal
UO-31 renal = test system: UO-31 renal
TK-10 renal = test system: TK-10 renal
ACHN renal = test system: ACHN renal
CAKI-1 renal = test system: CAKI-1 renal
A498 renal = test system: A498 renal
OVCAR-8 ovarian = test system: OVCAR-8 ovarian
OVCAR-5 ovarian = test system: OVCAR-5 ovarian
OVCAR-4 ovarian = test system: OVCAR-4 ovarian
SK-OV-3 ovarian = test system: SK-OV-3 ovarian
IGROV1 ovarian = test system: IGROV1 ovarian
OVCAR-3 ovarian = test system: OVCAR-3 ovarian
HS 578T breast = test system: HS 578T breast
NCI/ADR-RES ovarian = test system: NCI/ADR-RES ovarian
T-47D breast = test system: T-47D breast
MOLT-4 leukemia = test system: MOLT-4 leukemia
CCRF-CEM leukemia = test system: CCRF-CEM leukemia
SR leukemia = test system: SR leukemia
RPMI-8226 leukemia = test system: RPMI-8226 leukemia

SMILES	growth (EKVX NSCLC)	growth (SN12C renal)	growth (UO-31 renal)	growth (TK-10 renal)	growth (ACHN renal)	growth (CAKI-1 renal)	growth (A498 renal) [%]	growth (OVCAR-8 ovarian)	growth (OVCAR-5 ovarian)	growth (OVCAR-4 ovarian)	growth (SK-OV-3 ovarian)	growth (IGROV1 ovarian)	growth (OVCAR-3 ovarian)	growth (HS 578T breast) [%]	growth (NCI/ADR-RES ovarian)	growth (T-47D breast)	growth (MOLT-4 leukemia)	growth (CCRF-CEM leukemia)	growth (SR leukemia)	growth (RPMI-8226 leukemia)
Cc1c(C(N)=O)sc2c1C(=O)N(Cc1ccccc1)C1=NN=C(c3ccc(Cl)cc3)CN12	62.7%	61.5%	26.3%	59.4%	21.9%	18.6%	105	18.1%	57.2%	48.6%	58.5%	42.6%	31.5%	78.2	9.99% (active)	63.4%	–	–	–	–
Cc1nn(-c2ccccc2)c2nc(Cl)c(/C=C/C(=O)c3ccccc3)c(-c3ccccc3)c12	107%	102%	82.4%	121%	104%	97.8%	112	–	103%	107%	102%	120%	116%	95.5	105%	107%	–	–	–	–
CC(=O)n1c2ccccc2c2ccccc21	103%	107%	83.6%	115%	117%	97.5%	95.1	100%	89.3%	105%	122%	101%	114%	–	100%	105%	104%	–	–	–
O=C(/C=C/c1cc2ccccc2[nH]c1=O)c1ccc(Cl)cc1	63.7%	47.4%	29.8%	48.5%	51.6%	42.1%	13.7	23.1%	–	43.8%	58%	26.4%	-10.1% (active)	54	-6.67% (active)	34%	2.61% (active)	–	–	–
CC[N+](CC)(CCOCCOCC[N+](CC)(CC)Cc1ccc([N+](=O)[O-])cc1)Cc1ccc([N+](=O)[O-])cc1	101%	94.2%	68.5%	95%	102%	93.7%	–	103%	98.8%	106%	112%	125%	116%	133	98.9%	95.3%	84.8%	102%	107%	96.6%
c1ccc(-c2nn[nH]n2)c(-c2ccc(CN3CCN(c4nsc5ccccc45)CC3)cc2)c1	106%	92.6%	103%	103%	98.7%	84%	85.1	–	96.8%	85.6%	105%	113%	91.4%	105	92%	68.7%	–	–	–	–
O=C(NCCc1ccccc1)C1CCC(=O)N1Cc1ccc(Br)cc1 (stereo not given)	103%	104%	92.6%	99.7%	107%	100%	88.3	–	94.4%	111%	101%	103%	116%	113	107%	106%	94%	–	102%	–
Cc1nn(-c2ccc(Cl)cc2)c2nc3c(nc12)c(=O)oc1ccccc13	108%	101%	101%	107%	99.8%	98.3%	95	–	98%	–	107%	119%	118%	107	102%	111%	–	–	–	–
CCOC(=O)C1C(=O)OC2CCCCC21 (stereo not given)	120%	102%	79.6%	122%	102%	96.1%	–	99.5%	117%	–	109%	103%	126%	105	116%	–	89%	106%	88%	99.9%
O=NC1CC=CCC1c1ccccc1 (stereo not given)	101%	108%	84.2%	103%	93.9%	103%	–	108%	94.5%	106%	111%	111%	118%	125	104%	111%	–	111%	101%	114%
NC(=O)SCC(=O)Nc1ccccc1-c1ccccc1	121%	90.7%	64.9%	106%	83%	105%	–	111%	104%	111%	131%	133%	–	–	106%	132%	98%	103%	122%	99.8%
COc1cc(/C=C/C(=O)N2CCN(C(=O)/C=C/c3ccccc3)CC2)cc(OC)c1OC	121%	111%	77.7%	108%	110%	104%	–	98.1%	117%	97.1%	122%	115%	120%	113	108%	110%	87.8%	100%	78.7%	95.5%
COc1cc(C(=O)/C=C/c2cccnc2Nc2ccccc2)cc(OC)c1OC	-5.31% (active)	-92.6% (active)	-99.5% (active)	-13% (active)	-99.2% (active)	-22.6% (active)	–	-31.3% (active)	-71.2% (active)	-92.4% (active)	-3.48% (active)	-38.2% (active)	-98.5% (active)	24.2	13.4%	-39.8% (active)	-1.45% (active)	-16% (active)	1.47% (active)	-40.3% (active)
Cc1c(C(N)=O)sc2nc(SCC(=O)Nc3ccc(Cl)cc3)n(-c3ccccc3)c(=O)c12	98.4%	95.2%	121%	52.8%	106%	–	192	118%	93.9%	101%	105%	20.6%	131%	348	97.2%	91.1%	156%	86.3%	106%	112%
C[N+]1(CCc2ccccc2)CCC(CCC2CC[N+](C)(CCc3ccccc3)CC2)CC1 (stereo not given)	97.2%	88.5%	72.7%	96.9%	101%	96.6%	–	97%	104%	103%	107%	105%	107%	103	105%	102%	123%	127%	–	126%
Nc1ccc2c(c1)/C(=N/O)c1cc([N+](=O)[O-])ccc1-2	85.9%	86.2%	21.7%	57.6%	58.7%	46.6%	–	87%	102%	84%	81.6%	57%	63.8%	77.2	109%	93%	–	25%	9.6% (active)	58.9%
CCC1=C(c2ccc(OC)cc2)C(C)(C)Oc2c1ccc(O)c2CN1CCCC1	88.8%	51.8%	31.3%	57.3%	57.5%	–	58.4	58%	68.3%	60%	73.9%	51.4%	54.7%	59.3	39.1%	-41.2% (active)	14.3%	21.2%	-4.25% (active)	0.544% (active)
CN(C)c1ccc2c(c1)/C(=N/O)c1ccccc1-2	67.7%	95.4%	64.5%	123%	87.5%	46.6%	–	97.6%	96.2%	82.6%	90.1%	–	93.4%	36.4	41.9%	85.5%	81.2%	83.8%	47.1%	107%
